Compound activity as filed in PubChem.
In the library only some 0.41% were active in any assay of this set; here they are far more common.
MLL CXXC-DNA inh: MLL CXXC-DNA interaction inhibition. 290,000 compounds, 0.037% hits. MLL-CXXC / FITC-HOXA9 DNA fluorescence polarization. Potency, µM (top dose mostly 115 µM), for the others: at the highest dose activity change, negative = inhibition, hits mostly inhibitors. AID 2662; active = well fitted inhibition curve with a large enough effect in the polarisation, with a control signal flat, not every such curve was filed as active; inconclusive = small, poorly fitted or top-dose-only effect, or effect the other way, or a change in a side signal; inactive = no such curve, though single readings can be large or run the other way; the % refers to the polarisation; note: potency is the fitted concentration of half-maximal effect
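Steps: dispense CXXC domain solution (7 uM) → pin compounds or unlabeled HOX-A9 DNA control → 5 min ambient → add FLSN-HOX-A9 solution (50 nM) → spin → 30 min ambient → fluorescence polarization. Tris pH 7.5/NaCl/DTT/BSA buffer.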
Menin-MLL FL inh: displaces fluorescein MLL peptide from human menin; Fluorescence polarization, fluorescein-MLL peptide displacement from menin; 290,000 tested, under 10 active; FP activity change, % at 61.4 µM; active = well fitted curve in the direction sought with a large enough effect in the polarisation, not every such curve was filed as active; inconclusive = small, poorly fitted or top-dose-only effect, or effect the other way, or a change in a side signal; inactive = no such curve, though single readings can be large or run the other way; the % refers to the polarisation; note: % of control where 0% means no effect
PKM2 activator: increases activity of human pyruvate kinase M2 | P14618 | purified PKM2, Kinase-Glo ATP luminescence, activation; response scale: 0% is enzyme alone, no compound | Potency, µM (top dose mostly 57.5 µM), without a hit: at the top dose activation, actives largely listed as activators | 260,000 compounds, 0.34% hits | AID 1631; active = well fitted activation curve with a large enough effect; inconclusive = small, poorly fitted or top-dose-only effect; inactive = no such curve, though single readings can be large or run the other way; note: potency is the fitted concentration of half-maximal effect; % is set by controls: 0 for no effect and ±100 for the full control effect; nearly all actives have a fitted effect of over 55% in size
Target sequence (P14618 whole entry, looked up): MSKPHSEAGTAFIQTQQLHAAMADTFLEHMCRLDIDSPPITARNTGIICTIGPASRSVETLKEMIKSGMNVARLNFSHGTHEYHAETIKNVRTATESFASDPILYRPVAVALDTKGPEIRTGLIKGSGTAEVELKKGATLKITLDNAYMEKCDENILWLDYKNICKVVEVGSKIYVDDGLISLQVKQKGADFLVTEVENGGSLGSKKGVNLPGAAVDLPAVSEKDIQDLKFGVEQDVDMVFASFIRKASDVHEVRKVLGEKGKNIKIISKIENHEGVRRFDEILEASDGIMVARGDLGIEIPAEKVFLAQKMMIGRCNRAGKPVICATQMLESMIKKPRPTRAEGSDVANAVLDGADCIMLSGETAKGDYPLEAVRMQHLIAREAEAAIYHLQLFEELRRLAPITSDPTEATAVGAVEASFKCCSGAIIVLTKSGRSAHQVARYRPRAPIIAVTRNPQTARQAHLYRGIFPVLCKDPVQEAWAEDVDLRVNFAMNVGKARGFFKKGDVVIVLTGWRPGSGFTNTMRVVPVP
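Purified hPK-M2 (>95%) run at intermediate activity with 0.1 mM ADP and 0.5 mM PEP in 50 mM imidazole pH 7.2, KCl, MgCl2; 1 h room temperature. ATP formed read by Kinase-Glo luminescence; normalized to uninhibited and no-enzyme controls.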
Menin MLL FP TR: menin-MLL binding inhibition, Texas Red mutant peptide; Menin + Texas Red MLL mutant peptide, fluorescence polarization; Potency, µM (highest dose often 61.6 µM), for inactives: top-dose FP activity change, negative = inhibition, most hits filed as inhibitors; 270,000 compounds, 0.23% hits; AID 1768; active = well fitted inhibition curve with a large enough effect in the polarisation, with a control signal flat, not every such curve was filed as active; inconclusive = small, poorly fitted or top-dose-only effect, or effect the other way, or a change in a side signal; inactive = no such curve, though single readings can be large or run the other way; the % refers to the polarisation; note: potency is the fitted concentration of half-maximal effect; % of control where 0% means no effect
Active calls of the source: *; ? = inconclusive; . = no result shown; [ ] = remark or other dose.

SMILES	MLL CXXC-DNA inh	Menin-MLL FL inh	PKM2 activator	Menin MLL FP TR
C[C@]12CC[C@@H]3c4ccc(O)cc4CC[C@H]3[C@@H]1C[C@H](O)C2O (stereo partly specified)	4%	0	.	4%
Cc1cc(C(=O)CSc2nc3ccc(Cl)cc3[nH]2)c(C)n1C	10%	3	16µM*	22%
CCOC(=O)c1c(-c2ccc(C)o2)csc1NC(=O)COC(=O)c1cccs1	0%	3	3.2µM*	30%
COc1ccccc1-c1ccc(/C=C2/C=C(C)OC2=O)o1	1%	?	13µM*	2%
O=C(NC(=S)Nc1nc(-c2cccc3ccccc23)cs1)c1cc2ccccc2o1	7%	7	-7%	25µM*
C=CCCN(Cc1ccc(OC)cc1)S(=O)(=O)c1ccccc1Br	.	2	.	7%
Oc1ccccc1CNc1ccc(Br)cn1	8%	-3	32µM*	23%
O=C(OCc1ccc2c(c1)OCO2)c1ccc(S(=O)(=O)N2CCCC2)cc1	-3%	-1	8.9µM*	-7%
O=C(Nc1ncc2c(n1)CC(c1ccco1)CC2=O)c1ccco1 (stereo unspecified)	4%	3	28µM*	4%
COC(=O)NC(/C=C/c1ccccc1)C(C(C)=O)C(=O)OC (stereo unspecified)	.	-1	.	3%
C(#Cc1ccccc1)C[N+]1(CC#Cc2ccccc2)CCCC1	-1%	4	-4%	-12%
Cc1cc(F)ccc1S(=O)(=O)Nc1ccccc1C(=O)Nc1ncn[nH]1	-11%	6	5%	1%
COc1ccc(C(=O)c2c(N)sc3c2CCN(C)C3)cc1	?	?	.	14µM*
COC(=O)C1C(=O)C(C(=O)/C=C/c2ccco2)C(=O)CC1(C)C (stereo unspecified)	.	?	.	0%
c1csc(CSc2nnc3sc4ccccc4n23)c1	-6%	5	16µM*	4%
O=S(=O)(NCC1CCN(S(=O)(=O)c2ccccc2)CC1)c1ccccc1	14%	4	2.8µM*	22%
O=C(Nc1ccc(Cl)c(Cl)c1)Nc1nnc(-c2ccncc2)s1	1%	7	0%	?
CC1(C)CC2(CC(c3ccc(F)cc3)c3ccc(O)cc3O2)NC(=S)N1 (stereo unspecified)	12%	1	0%	.
COc1cccc([C@@H]2Oc3ccc(Br)cc3C[C@H]2O)c1	.	5	.	16%
CCCCCCCCCCCCC/C=C/[C@@H](O)[C@H](CO)NC(=O)CCCCCCCCCCCCCCC	.	5	.	-13%
Cc1nn(S(=O)(=O)c2cccs2)c(C)c1Sc1ccccc1	?	1	16µM*	-22%
COc1ccc(Br)cc1CNc1ccc(N2CCOCC2)cc1	1%	-11	.	14µM*
C[C@H]1Cc2c(-c3ccccc3)nc3c(c2CO1)CN(C(=O)NCc1ccco1)CC3	.	-1[11.7 µM]	0%[11.5 µM]	-3%[11.7 µM]
O=c1[nH][nH]c(=O)c2c(NS(=O)(=O)c3ccccc3)cccc12	-16%	1	11µM*	9%
CN(C)S(=O)(=O)c1cccc(-n2sc3ccccc3c2=O)c1	-23%	1	2.8µM*	6%
SMILES	MLL CXXC-DNA inh	Menin-MLL FL inh	PKM2 activator	Menin MLL FP TR
COc1cc2nc(SCc3ccc(Cl)cc3Cl)n(Cc3cccs3)c(=N)c2cc1OC	21%	1	-2%	40µM*
COc1ccc(-n2c(=O)c(-c3ccc(Cl)cc3)nc3cnc(N4CCOCC4)nc32)cc1	.	-5	.	11%
COc1cc(/C=C/C(=O)OCC(=O)Nc2ccc(C)cc2[N+](=O)[O-])ccc1O	-29%	3	18µM*	21%
C=CCC1C=CC(Oc2ccc(OC)cc2)C(CO)O1 (stereo unspecified)	.	-2[11.7 µM]	.	-12%[11.7 µM]
C[C@]12CCC(=O)C=C1CC[C@@H]1[C@@H]2[C@@H](O)C[C@@]2(C)[C@H]1CC[C@]2(O)C(=O)COP(=O)(O)O	4%	2	.	9%
Cc1ccc2nc(NC(=O)c3cccc(-c4cc5ccccc5oc4=O)c3)sc2c1	13%	0	-1%	22µM*
N#C/C(=C\c1cccnc1)C(=O)Nc1cccc(Cl)c1	-2%	1	5.6µM*	23%
Cc1nn(S(=O)(=O)c2cccs2)c(C)c1Sc1ccc([N+](=O)[O-])cc1	-7%	2	3%	33%
COc1ccc(OC)c(-c2csc(NC(=O)C3COc4ccccc4O3)n2)c1 (stereo unspecified)	15%	-4	.	-26%
CCNc1ncc2nc(-c3ccccc3)c(=O)n(Cc3ccc(F)cc3)c2n1	.	4	.	18%
CCOCCOC(=O)c1[nH]c2c(c1C)C(=O)CC(c1ccccc1)C2 (stereo unspecified)	-2%	-2	.	-4%
COc1cccc(CNC(=O)N2CCN(S(=O)(=O)c3ccc(Cl)cc3)CC2)c1	13%	6	14µM*	-11%
CNC(=S)N1CCN(S(=O)(=O)c2ccc3ccccc3c2)CC1	4%	2	20µM*	16%
C/C(CCN1CCCc2nc(C)c(C)cc21)=N\O[C@@H](C)c1cn([C@H](CO)Cc2ccccc2)nn1	.	0[11.7 µM]	.	-17%[11.7 µM]
CC(=O)Oc1ccc(C)cc1	-5%	-3	.	-5%
Cc1ccc(-c2ccc(/C=C3\C(=O)ON=C3c3ccccc3)o2)c([N+](=O)[O-])c1	?	4	28µM*	?
CC(=O)N1N=C(c2ccc(C)cc2)CC1c1ccco1 (stereo unspecified)	6%	-5	?	-23%
COc1cc2nc(SCc3ccc(C(F)(F)F)cc3)n(Cc3cccs3)c(=N)c2cc1OC	5%	4	3%	17%
COC(=O)C1=C(C)N=c2s/c(=C/c3cccs3)c(=O)n2C1c1cccs1 (stereo unspecified)	1%	-7	1%	?
Cc1ccc(-c2nc3cnccn3c2Nc2ccc3c(c2)OCO3)o1	6%	1	10µM*	-2%
CCCC[C@H](CC)CN1CN(C[C@@H](CC)CCCC)CC(C)(N)C1	-15%[51.4 µM]	0[24.8 µM]	.	0%[24.8 µM]
O=C(O)c1cccc(NC(=O)c2ccc(S(=O)(=O)c3ccccc3)cc2)c1	2%	-4	-1%	-9%
CNC(=O)C[C@@H](N)C(=O)N[C@@H](C(=O)N[C@@H]1C(=O)N2[C@@H]1SC(C)(C)[C@@H]2C(=O)O)c1ccc(O)cc1	5%	2	.	-7%
C[C@H]1Cc2c(-c3ccccc3)nc3c(c2CO1)CN(C(=O)Nc1cccc(C#N)c1)CC3	.	3[11.7 µM]	5%[11.5 µM]	0%[11.7 µM]
O=C(NCc1nnc2c(C(F)(F)F)cc(Cl)cn12)c1ccco1	3%	-2	14µM*	4%
Cc1ccc2cc(CN(C)S(C)(=O)=O)c(=O)[nH]c2c1	-4%	0	7%	-2%
COc1cccc(CNC(=O)C2CCN(S(=O)(=O)c3ccc4c(c3)OCCO4)CC2)c1	7%	.	11µM*	.
O=C(O)c1ccccc1/C=N/NC(=O)c1cc(-c2ccco2)nc2ccccc12	3%	19	25µM*	.
CN(C)CCOc1ncnc2c1oc1ccccc12	1%	0	4%	2%
